PubChem BioAssay (Tox21)
Active and inactive are the calls of the source. Calls follow the shape of the dose curve; as a rule, active = well fitted curve in the direction sought with a large enough effect in the repeat runs; inconclusive = weak or mixed curves; inactive = flat fitted curve, though single readings scatter.

Assay: qHTS assay to test for compound auto fluorescence at 535 nm (green) in HEK293 cells (AID 720680)
Details: green autofluorescence 485/535 nm; series mostly up to 91.3 µM
From the text: U.S. Tox21 Program National Center for Advancing Translational Sciences [NCATS] NIH Chemical Genomics Center [NCGC] U.S. Environmental Protection Agency [EPA] National Institutes of Environmental Health Sciences [NIEHS] National Toxicology Program [NTP] U.S. Food and Drug Administration [FDA] Tox21 Assay Overview: Compound auto fluorescence often interferes with screening of the compound library against various biological targets and signaling pathways. Some of these compounds may have fluorophoric properties. Such properties may interfere with the assay outputs resulting in false positives and/or negatives. To decrease such complications and ensure the compound activities are relevant in terms of biological response, the Tox21 10K compound library was screened for auto fluorescence. From the fluorophores used as reporter signals in our screening assays, the auto fluorescence equivalencies of compounds against three fluorophores have been evaluated: Triamterene, Fluorescein and Rose Bengal sodium for blue, green and red fluorescence, respectively. The fluorescence intensities were measured using Excitation/Emission wavelengths at 405/460nm, 485/535nm and 540/590nm for blue, green and red labels, respectively. This assay includes the green fluorescence data.
Tox21 Assay Protocol Summary: 2,000 HEK293 cells in 5 uL of culture medium containing 10% dialyzed FBS per well were dispensed into black wall/clear bottom 1536-well plates using a Multidrop Combi Dispenser (Thermo Scientific). The assay plates were incubated for 4-5 hr at 37C to allow cell attachment to the well bottom, followed by the transfer of 23 nL compound or DMSO vehicle by a pintool work station (Kalypsys, San Diego, CA). After the assay plates were incubated overnight at 37C and 5% CO2, fluorescence intensities in the assay plates were measured by an Envision (PerkinElmer, Shelton, CT) plate reader using three labels for measuring blue, green and red fluorescence at […] 460, 535 and 590nm respectively.

Compound	outcome
O=[N+]([O-])O	inactive
CC[n+]1ccccc1	inactive
O=C(O)CC(O)(CC(=O)O)C(=O)O	inactive
O=C(O)CCl	inactive
CCNc1nc(Cl)nc(NCC)n1	inactive
CCCC[n+]1ccccc1C	inactive
CCCC[n+]1cccc(C)c1	inactive
CCCn1cc[n+](C)c1	inactive
CCCC[N+]1(C)CCCC1	inactive
CCCCCCCCCCn1cc[n+](C)c1	inactive
O=P1(N(CCCl)CCCl)NCCCO1 (stereo not given)	inactive
Nc1ccc(Cl)cc1	inactive
CCOP(=S)(OCC)Oc1ccc2c(C)c(Cl)c(=O)oc2c1	inactive
CCCC[n+]1ccc(C)cc1	inactive
CCn1cc[n+](C)c1C	inactive
CCCCn1cc[n+](C)c1	inactive
CCCCCCn1cc[n+](C)c1	inactive
COc1ccccc1N	inactive
CC(=O)[O][Hg][c]1ccccc1	inactive
Oc1ccccc1-c1ccccc1	inactive

Compound	outcome
CCCCCCCCCCCCn1cc[n+](C)c1	inactive
Nc1ccccc1	inactive
CCCCCCCCCCCCCC[P+](CCCCCC)(CCCCCC)CCCCCC	inactive
CCCCn1cc[n+](C)c1C	inactive
C=CCOC(Cn1ccnc1)c1ccc(Cl)cc1Cl (stereo not given)	inactive
Cc1cc(-c2ccc(N)c(C)c2)ccc1N	inactive
Nc1ccc(-c2ccc(N)c(Cl)c2)cc1Cl	inactive
CN(C)[C@@H]1C(=O)C(C(N)=O)=C(O)[C@@]2(O)C(=O)C3=C(O)c4c(O)cccc4[C@@](C)(O)[C@H]3[C@H](O)[C@@H]12	inactive
CNC	inactive
CCC[N+]1(C)CCCCC1	inactive
OCCOc1ccccc1	inactive
Oc1cccc2cccnc12	inactive
COCC(=O)N(c1c(C)cccc1C)C(C)C(=O)OC (stereo not given)	inactive
C[C@]12CCC(=O)C=C1CC[C@@H]1[C@@H]2CC[C@]2(C)C(=O)CC[C@@H]12	inactive
CC[N+](CC)(CC)CC	inactive
CCCCCC[n+]1ccccc1	inactive
CCCC[n+]1ccccc1	inactive
O=C(O)c1nc(Cl)ccc1Cl	inactive
Cc1cc(Cl)ccc1N	inactive
COP(=O)(OC)OC=C(Cl)Cl	inactive
